{"source": "PubChem BioAssay (Tox21)", "note": "Results filed as inconclusive are left out. Active and inactive are the calls of the source. Calls follow the shape of the dose curve; as a rule, active = well fitted cell-killing curve with a large enough effect in the repeat runs; inconclusive = weak or mixed curves, or effect the other way; inactive = flat fitted curve, though single readings scatter. % is scaled to controls: 0 for no effect and ±100 for the full control effect."}
{"experiment": "qHTS assay to identify small molecule agonists of the estrogen receptor beta (ER-beta) signaling pathway - cell viability counter screen (AID 1259380); also: nearly all actives have a fitted effect of over 30% in size", "details": "ER-beta-bla HEK293T viability, CellTiter-Glo luminescence, 16 h; series mostly up to 92.4 µM", "summary_of_the_method": "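Cells used were ER-beta-UAS-bla HEK293T in medium with 2% charcoal-stripped FBS. They were treated for 16 hr at 37C. Viability came from CellTiter-Glo luminescence.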"}
{"smiles": "C=COCCOCCOC=C", "outcome": "inactive"}
{"smiles": "O=C(O)CCNC(=O)c1ccccc1", "outcome": "inactive"}
{"smiles": "CCOC(=O)C(=O)c1csc(NC=O)n1", "outcome": "inactive"}
{"smiles": "CCC(CO)CO", "outcome": "inactive"}
{"smiles": "Nc1nc(=O)n([C@@H]2O[C@H](CO)[C@@H](O)[C@@H]2F)cc1I", "outcome": "inactive"}
{"smiles": "COc1ccc(N=Nc2cc(C)c(N=Nc3ccc(S(=O)(=O)O)cc3)cc2OC)cc1", "outcome": "inactive"}
{"smiles": "OC(CCN1CCCCC1)(c1ccccc1)c1ccccc1", "outcome": "inactive"}
{"smiles": "COc1ccc(NS(=O)(=O)c2ccc(N)cc2)nn1", "outcome": "inactive"}
{"smiles": "CCCCCC1CCCC(=O)O1", "note": "(stereo not drawn)", "outcome": "inactive"}
{"smiles": "C=C(C)C(=O)OC1CC(C)CC(C)(C)C1", "note": "(stereo not drawn)", "outcome": "inactive"}
{"smiles": "C=C[C@@H](C)CCC=C(C)C", "outcome": "inactive"}
{"smiles": "CCN(CC)C(=O)C1CN2CCc3cc(OC)c(OC)cc3C2CC1OC(C)=O", "note": "(stereo not drawn)", "outcome": "inactive"}
{"smiles": "O=C(Oc1ccccc1C(=O)O)c1ccccc1O", "outcome": "inactive"}
{"smiles": "NC(=O)NNC(N)=O", "outcome": "inactive"}
{"smiles": "C=CCCCCCCCCCCC", "activity change, negative = cytotoxicity": "-6.43% [at 8.39 µM] (inactive)"}
{"smiles": "CCCCC(C)C(=O)O", "note": "(stereo not drawn)", "outcome": "inactive"}
{"smiles": "CCCCCCCCCCCCCCCCCCN(C)C", "outcome": "inactive"}
{"smiles": "COc1cc2c3cc1Oc1cc(ccc1O)C[C@@H]1c4c(cc(OC)c(O)c4Oc4ccc(cc4)C[C@@H]3N(C)CC2)CC[N+]1(C)C", "outcome": "inactive"}
{"smiles": "CCC(C)(CCC(C)C)C(=O)[O-].CCC(C)(CCC(C)C)C(=O)[O-].[Zn+2]", "note": "(stereo not drawn)", "outcome": "inactive"}
{"smiles": "CCc1nccnc1C", "outcome": "inactive"}
{"smiles": "C=CCOc1c(Br)cc(C(C)(C)c2cc(Br)c(OCC=C)c(Br)c2)cc1Br", "outcome": "inactive"}
{"smiles": "CN(C)CCCNCCC#N", "outcome": "inactive"}
{"smiles": "FC(F)(F)/C(=N\\OCC1OCCO1)c1ccc(Cl)cc1", "outcome": "inactive"}
